Bioassay records from PubChem.
TIM10 inh: TIM10 yeast growth inhibition. S. cerevisiae TIM10 strain growth, BacTiter-Glo luminescence, 24 h. inhibition, % at 10 µM. 330,000 tested, 1.4% active;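 active means inhibition of 40% or more at the single tested concentration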;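 further: wild-type TIM10 isogenic control strain grown at permissive 25 °C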
tim10-1 inh: tim10-1 yeast growth inhibition | inhibition, % at 20 µM | S. cerevisiae tim10-1 ts strain growth, BacTiter-Glo, 24 h | 330,000 tested, 2.2% active;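 active means inhibition of at least 40%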;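 further: mutant grown at 25 °C; 0% = DMSO wells with yeast and 100% = wells holding no yeast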
PfHsp90 set2: inhibits growth of yeast expressing Plasmodium falciparum Hsp90; 310,000 tested, 0.32% active; inhibition, % at 9.4 µM; AID 504621; S. cerevisiae expressing PfHsp90, BacTiter-Glo ATP, 48 h; yeast lacking PDR1 and PDR3 efflux regulators;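 active means every replicate shows inhibition above about 80%, whatever the replicate mean, limit read from the data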;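 further: 0% = DMSO neutral controls and 100% = 20 µM radicicol positive controls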
tim23-1 inh: tim23-1 yeast growth inhibition. AID 463212. 330,000 tested, 1.3% active. inhibition, % at 20 µM. S. cerevisiae tim23-1 growth, BacTiter-Glo luminescence, 24 h;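 active means growth inhibition of the mutant yeast at or above 50%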;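 further: temperature-sensitive mutant grown at 25 °C; plate controls were DMSO-treated mutant yeast for no effect and medium wells lacking yeast for full effect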
Mot1-301 SUMO: blocks SUMOylation pathway, rescuing yeast Mot1-301 growth. S. cerevisiae Mot1-301 growth rescue, ATP luminescence, 38.5C; percent above DMSO median, 100 means doubled. growth rescue, % at 18.8 µM. 320,000 tested, 1% active. AID 2716;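 active means every valid replicate shows activation above 250% relative to neutral control wells; inactive means the rest, any valid replicate at or below 250%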;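 further: OY570 slx delta 5 strain wells were the positive control but not used for scaling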
Active calls of the source: *; · = no result given. Rows were chosen to be rich in hits. Some 4.4% of all compounds tested hit in one or more screens of this group.

SMILES	TIM10 inh	tim10-1 inh	PfHsp90 set2	tim23-1 inh	Mot1-301 SUMO
COCCNC(=O)c1cccc2c1-c1ccccc1C2=O	7	-4	0	13	-3
CCc1cccc(OCC(=O)Nc2ccc(S(=O)(=O)N3CCCC3)cc2)c1	34	35	-11	28	-1
CCCn1c(SCC(=O)Nc2ccc(OCC)cc2)nnc1C(C)C	-5	13	22	9	344*
Cn1c(SCC(=O)N2CCOCC2)nnc1-c1ccco1	-7	-7	44	3	353*
Cc1c(C)c2c(OCC(=O)N3CCC(C(N)=O)CC3)cc3c(c2oc1=O)CCC(C)(C)O3	0	-1	-9	7	610*
COc1ccc(-c2nc(Cn3c(SCc4ccc(C)cc4)nc4ccncc43)c(C)o2)cc1OC	-3	11	-6	19	460*
O=Cc1ccc(Cl)c(Cl)c1	2	8	2	9	-6
Cc1nc(CNC(=O)CC2C(=O)NCCN2Cc2ccoc2)nc2c1CCCC2 (centres undefined)	13	-11	-16	4	141
Cc1cc(=O)oc2cc(OCCCN3C(=O)c4ccccc4C3=O)ccc12	3	-3	8	-13	1
Cc1cnc(=O)[nH]c1SCc1ccc([N+](=O)[O-])cc1	-1	-18	-12	-3	90
COc1ccc(-c2cc(C(=O)N3CC4(C)CC3CC(C)(C)C4)no2)cc1OC (centres undefined)	33	38	10	40	879*
CC(C)NS(=O)(=O)c1ccc(NCCCn2ccnc2)c([N+](=O)[O-])c1	-7	-5	7	-12	11
COc1cc(OC)c2c(c1O)OC(c1ccccc1)CC2=O (centres undefined)	-7	-19	3	-6	696*
COc1cc(OC)c(C(=O)O/N=C(\N)c2ccccn2)cc1OC	19	28	3	14	327*
CC1(C)CC2CC(C)(CN2C(=S)Nc2ccccc2)C1 (centres undefined)	21	3	-6	32	178
CCOc1ccc(CNc2ccc(CNc3ncn[nH]3)cc2)cc1	4	7	-6	2	342*
CN(C)CCCNc1cc(C(C)(C)C)nc2c(-c3ccccc3)cnn12	11	-12	8	49	267*
CCC(CC)C(=O)Nc1nnc(SCC(=O)NC(C)(C)C)s1	-3	1	12	-5	924*
Fc1cccc(Cl)c1C1Nc2cccc3cccc(c23)N1	17	33	8	34	109
CCC1CCCCN1C(=O)COc1ccc(N(C)S(=O)(=O)c2ccc(C)cc2)cc1 (centres undefined)	-9	2	5	11	-4
Cc1ccccc1Nc1nc(N)nc(COC(=O)CCNS(=O)(=O)c2ccccc2)n1	10	13	·	12	-5
CCn1c(CNc2ccc(Cl)cc2)nnc1SCc1ccc(C)cc1	-5	-3	81*	-5	88
O=C(NCc1ccccc1)c1cccc2c1C(=O)c1ccc(/C=C/c3ccccc3)cc1S2(=O)=O	0	6	10	6	4
CC(CNS(=O)(=O)c1ccccc1)Sc1ncccn1 (centres undefined)	10	1	-2	9	346*
CCN(c1ccccc1)S(=O)(=O)c1nnc(NC(=O)C(C)(C)C)s1	21	18	1	20	-17
SMILES	TIM10 inh	tim10-1 inh	PfHsp90 set2	tim23-1 inh	Mot1-301 SUMO
CCOC(=O)c1ccccc1NC(=O)Cc1ccccc1OC	21	21	·	18	391*
O=c1cc(-c2c(F)c(F)c(F)c(F)c2F)oc2ccccc12	15	17	-50	28	49
O=C(Nc1ccccc1)C(Cl)C(=O)c1ccccc1 (centres undefined)	-22	33	106*	33	-7
O=C(CC1CC2CCC1C2)N1CCN(S(=O)(=O)c2ccccc2F)CC1 (centres undefined)	3	13	6	14	25
COc1ccc(-c2c(C#Cc3ccsc3)c3cc(-c4ccc(OC)c(F)c4)ccc3n2C)cc1	7	-4	-7	10	10
Cc1nc(-c2ccc(S(=O)(=O)Nc3ccccc3C)cc2)co1	13	28	-42	36	-6
Cc1ccc(N2C(=O)C3C4C=CC(CNC(=S)Nc5ccc(F)cc5)(O4)C3C2=O)cc1 (centres undefined)	19	31	103*	23	11
O=C(CN1CCC(n2nnc3ccccc32)CC1)Nc1ccc2c(c1)CCC2	21	18	·	20	14
CC1(C)CC(=O)C(C(=O)c2ccccc2)C(=O)C1	-11	23	-17	10	-15
COc1ccc(-n2ccnc(SCC(=O)NC3CCCC3)c2=O)cc1	10	19	-7	5	15
Cc1ccnc(SCC(=O)Nc2cc(C)on2)n1	9	-3	23	-9	-2
Cc1ccc2c(c1C)-c1c(ccc(C)c1C)C(=O)C2=O	·	·	103*	·	·
OC[C@@H]1[C@@H](c2ccc(F)cc2)C(c2ccccc2)=NN1c1ccccc1	18	16	-43	46	·
O=C(N/N=C\c1c(O)ccc2ccccc12)c1cncc(Br)c1	-45	-17	107*	47	-8
Cc1cccc(Nc2nc(N)c([N+](=O)[O-])c(N3CC(C)CC(C)C3)n2)c1 (centres undefined)	16	-3	101*	29	3
COc1ccc(OCCN2C(=O)c3ccccc3C2=O)cc1	5	2	-12	10	-2
COc1ccc(/C=N/NC(=O)c2nc(-c3ccccc3)cc(-c3ccccc3)n2)cc1	12	27	3	5	·
COc1ccc(C2=C(Nc3ccccc3)c3ccccc3C2=O)cc1	11	13	-6	17	-13
COc1ccc(C(=O)NC(=S)Nc2ccccc2N2CCCCC2)cc1[N+](=O)[O-]	33	31	-11	41	-25
COc1ccc(CCN2C(=O)C=CC2=O)cc1OC	·	·	104*	·	·
Cc1ccc(-c2c3c(=O)n(C)c(=O)n(C)c3cn2Cc2cccnc2)cc1	1	-4	13	16	221
CCN(CC)c1ccc(C(=C2C=CC(=[N+](CC)CC)C=C2)c2ccccc2)cc1	·	·	147*	·	·
Cc1ccccc1-c1nc(CN2CCC(C(=O)NCCCN3CC(C)CC(C)C3)CC2)c(C)o1 (centres undefined)	-13	4	·	-6	559*
OC(CN1CCCCC1)Cn1c2ccc(Cl)cc2c2cc(Cl)ccc21 (centres undefined)	-26	-10	2	-22	38
CCn1c(CNc2ccc(Cl)cc2)nnc1SCc1ccc(Cl)cc1	17	9	127*	44	71
O=C(C1CCCC1)N1CCCC(Nc2ccc(F)cc2)C1 (centres undefined)	2	8	2	13	1
CCCCCC1C/C(=N\O)C=C(C)C1C(=O)OC (centres undefined)	18	11	0	12	309*
CN1CCN(C(=O)/C(=C\c2ccccc2)c2ccccc2)CC1	0	3	0	-15	2
O=C(CN1CCN(S(=O)(=O)N2CCOCC2)CC1)Nc1cc(Cl)cc(Cl)c1	-5	24	-7	19	-9
